The results in this text go back to PubChem BioAssay AID2490 (National Center for Advancing Translational Sciences (NCATS), 2010).

Active and inactive are the calls of the source. Where a call stands in place of a potency, no number is given. Calls come from the whole dose curve.

In the experiment the target is Thyroid hormone receptor beta (Homo sapiens) (UniProt P10828). Kind of experiment: Secondary Confirmation Assay for Inhibitors of the Interaction of Thyroid Hormone Receptor and Steroid Receptor Coregulator 2, Texas Red Fluoroprobe. The note with it: TRb LBD / Texas Red SRC2 peptide fluorescence polarization. From the text: NIH Molecular Libraries Probe Production Network [MLPCN] NIH Chemical Genomics Center [NCGC] MLPCN Grant: DK058080 Assay Provider: R. Kip Guy, St. Jude Children's Research Hospital NCGC Assay Overview: Thyroid receptor (TR) regulates many homeostatic processes including basal metabolism, cardiovascular function, body weight, and lipid trafficking. TR modulators are potential therapeutics for obesity and hyperlipidemias but current thyroid analogs have undesirable side effects, particularly cardiac stimulation. To identify inhibitors that specifically prevent the interaction of TR with the steroid receptor coregulator 2 (SRC2), a fluorescence polarization assay was screened (Arnold et al., 2006). This assay detects the interaction of the ligand-binding domain of human TRb with a Texas Red labeled SRC2 peptide, corresponding to a 20 amino acid region of the nuclear receptor interaction domain. Small molecule inhibitors that block the interaction of TR and SRC2 are detected by a decrease in fluorescence polarization.
Chain of Thyroid hormone receptor beta (Homo sapiens) (P10828 whole entry, looked up, the tested form may be a part): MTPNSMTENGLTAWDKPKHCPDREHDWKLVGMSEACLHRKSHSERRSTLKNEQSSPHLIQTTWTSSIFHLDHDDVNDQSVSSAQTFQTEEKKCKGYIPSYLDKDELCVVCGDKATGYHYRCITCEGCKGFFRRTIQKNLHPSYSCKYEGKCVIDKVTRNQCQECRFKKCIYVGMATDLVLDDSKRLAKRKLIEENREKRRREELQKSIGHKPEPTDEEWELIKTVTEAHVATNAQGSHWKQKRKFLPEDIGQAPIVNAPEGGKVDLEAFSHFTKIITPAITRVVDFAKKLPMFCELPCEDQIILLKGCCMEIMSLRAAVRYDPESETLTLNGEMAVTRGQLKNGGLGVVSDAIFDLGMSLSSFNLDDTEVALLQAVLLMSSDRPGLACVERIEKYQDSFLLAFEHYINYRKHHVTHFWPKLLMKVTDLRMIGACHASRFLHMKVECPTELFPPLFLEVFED
NCGC Assay Protocol Summary: Twenty uL/well 0.6 uM TRb and 20 nM Texas Red labeled SRC2-2 in protein buffer (20mM Tris hydrochloride, pH 7.4, 100mM NaCl, 10% glycerol, 1mM EDTA, 0.01% NP-40, 1mM DTT, 1uM T3 and 4% DMSO) was dispensed into black solid 384-well plates (Costar 3710) using a Biomek FX (Beckman Coulter) liquid handling system. Following transfer of 260 nL compound (ranging from 7 nM to 130 uM), the plates were incubated 3 hr at ambient temperature. The plates were read by an Envision (Perkin Elmer) to detect fluorescence polarization of SRC2 Texas Red (555 nm excitation and 632 nm emission). Arnold, L. A.; Estebanez-Perpina, E.; Togashi, M.; Shelat, A.; Ocasio, C. A.; McReynolds, A. C.; Nguyen, P.; Baxter, J. D.; Fletterick, R. J.; Webb, P.; Guy, R. K. A high-throughput screening method to identify small molecule inhibitors of thyroid hormone receptor coactivator binding. Sci STKE 2006, p 13.
As to `O=C(COC(=O)c1cccc([N+](=O)[O-])c1)NC1C2CC3CC(C2)CC1C3` (stereo not given), the compound was called inactive. The same measure, in the same setting: next, `O=C(COC(=O)c1ccc(Cl)c([N+](=O)[O-])c1)NC1C2CC3CC(C2)CC1C3` (stereo not given): “inactive”. Regarding `CS(=O)(=O)c1ccc(C(=O)OCC(=O)N2CCCc3ccccc32)cc1[N+](=O)[O-]`, the Potency is 2.3 µM (active). For the compound `CCC(OC(=O)c1ccc(S(C)(=O)=O)c([N+](=O)[O-])c1)C(=O)NC1C2CC3CC(C2)CC1C3` (stereo not given), the Potency was 1.1 µM (active).

For the compound `CS(=O)(=O)c1ccc(C(=O)OCC(=O)NC(=O)NC2CCCCC2)cc1[N+](=O)[O-]`, the Potency was 19.1 µM (active). On to `CS(=O)(=O)c1ccc(C(=O)OCC(=O)NCC2CCCO2)cc1[N+](=O)[O-]` (stereo not given), for which the result was inactive.

Turning to `CS(=O)(=O)c1ncc(C(=O)OCC(=O)NC2C3CC4CC(C3)CC2C4)cn1` (stereo not given), the Potency was 3.2 µM (active). For the compound `Cc1ccc(F)cc1NC(=O)COC(=O)c1ccc(S(C)(=O)=O)c([N+](=O)[O-])c1`, the compound was called inactive. On the same count and under the same terms, next, `N#Cc1ncc(C(=O)OCC(=O)NC2C3CC4CC(C3)CC2C4)cn1` (stereo not given): “inactive”. The same measure, in the same setting: next, `C[S+](=O)([O-])c1ccc(C(=O)OCC(=O)NC2C3CC4CC(C3)CC2C4)cc1` (stereo not given): “inactive”. Regarding `CS(=O)(=O)c1ccc(C(=O)OCC(=O)N2CCNc3ccccc32)cc1[N+](=O)[O-]`, the Potency is 1.1 µM (active).

In the case of `CS(=O)(=O)c1ccc(C(=O)OCC(=O)Nc2cc(C(F)(F)F)ccc2Cl)cc1[N+](=O)[O-]`, the compound was classed as inactive. On the same count and under the same terms, next, `C[S+](=O)([O-])c1ccc(C(=O)OCC(=O)N2CCN([S+](C)(=O)[O-])CC2)cc1[N+](=O)[O-]`: “inactive”; `O=C(COC(=O)c1ccc(C(F)(F)F)cc1)NC(=O)C1CCCCC1`: “inactive”. As for `CS(=O)(=O)c1ccc(C(=O)OCC(=O)N2Cc3ccccc3C2)cc1[N+](=O)[O-]`, the Potency is 3 µM (active). `CC(=O)N1CCN(C(=O)COC(=O)c2ccc([S+](C)(=O)[O-])c([N+](=O)[O-])c2)CC1`: the call was inactive.

As for `CCN1CCN(C(=O)COC(=O)c2ccc(S(C)(=O)=O)c([N+](=O)[O-])c2)CC1C` (stereo not given), the compound was classed as inactive. For `CCCC1CCN(C(=O)COC(=O)c2ccc(S(C)(=O)=O)c([N+](=O)[O-])c2)CC1`, the Potency is 3.3 µM (active).

As to `CS(=O)(=O)c1ccc(-c2nnc(-c3ccccc3)s2)cc1[N+](=O)[O-]`, the compound was classed as inactive.

`O=C(COC(=O)c1cc([N+](=O)[O-])ccc1F)NC1C2CC3CC(C2)CC1C3` (stereo not given): the outcome was inactive. Same read-out and setting: next, `CS(=O)(=O)c1ccc(-c2nnc(-c3ccccc3)o2)cc1[N+](=O)[O-]`: “inactive”.

Regarding `CS(=O)(=O)c1ccc(C(=O)NCC(=O)NC2C3CC4CC(C3)CC2C4)cc1[N+](=O)[O-]` (stereo not given), the Potency was 11.3 µM (active). The same measure, in the same setting: next, `CS(=O)(=O)c1ccc(C(=O)OC(C(=O)NC2C3CC4CC(C3)CC2C4)c2ccccc2)cc1[N+](=O)[O-]` (stereo not given): 3.9 µM (active). For the compound `C#CCNC(=O)COC(=O)c1ccc(S(C)(=O)=O)c([N+](=O)[O-])c1`, the compound was classed as inactive. `CC(=O)c1cccc(NC(=O)COC(=O)c2ccc(S(C)(=O)=O)c([N+](=O)[O-])c2)c1`: the outcome was inactive.
